# Laboratory results reported in the supplement of paper PMC7724964.
# T1: UEVLD 1-145 UEV (domain begin residue: 1, domain end residue: 145), Q8IX04
# T1 chain: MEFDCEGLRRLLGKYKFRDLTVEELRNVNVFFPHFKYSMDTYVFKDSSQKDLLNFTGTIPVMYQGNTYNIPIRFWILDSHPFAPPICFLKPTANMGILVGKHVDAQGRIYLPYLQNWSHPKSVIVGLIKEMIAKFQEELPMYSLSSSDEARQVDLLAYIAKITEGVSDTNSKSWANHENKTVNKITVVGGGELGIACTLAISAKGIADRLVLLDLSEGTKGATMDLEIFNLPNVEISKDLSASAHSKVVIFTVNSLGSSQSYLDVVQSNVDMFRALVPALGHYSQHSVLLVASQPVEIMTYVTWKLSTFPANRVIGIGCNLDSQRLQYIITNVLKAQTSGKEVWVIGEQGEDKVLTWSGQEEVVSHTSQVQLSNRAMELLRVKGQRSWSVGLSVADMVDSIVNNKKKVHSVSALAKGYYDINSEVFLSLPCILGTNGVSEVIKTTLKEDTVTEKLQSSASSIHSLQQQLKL
# T2: VCL 1-259 Vinculin (domain begin residue: 1, domain end residue: 259), P18206
# T2 chain: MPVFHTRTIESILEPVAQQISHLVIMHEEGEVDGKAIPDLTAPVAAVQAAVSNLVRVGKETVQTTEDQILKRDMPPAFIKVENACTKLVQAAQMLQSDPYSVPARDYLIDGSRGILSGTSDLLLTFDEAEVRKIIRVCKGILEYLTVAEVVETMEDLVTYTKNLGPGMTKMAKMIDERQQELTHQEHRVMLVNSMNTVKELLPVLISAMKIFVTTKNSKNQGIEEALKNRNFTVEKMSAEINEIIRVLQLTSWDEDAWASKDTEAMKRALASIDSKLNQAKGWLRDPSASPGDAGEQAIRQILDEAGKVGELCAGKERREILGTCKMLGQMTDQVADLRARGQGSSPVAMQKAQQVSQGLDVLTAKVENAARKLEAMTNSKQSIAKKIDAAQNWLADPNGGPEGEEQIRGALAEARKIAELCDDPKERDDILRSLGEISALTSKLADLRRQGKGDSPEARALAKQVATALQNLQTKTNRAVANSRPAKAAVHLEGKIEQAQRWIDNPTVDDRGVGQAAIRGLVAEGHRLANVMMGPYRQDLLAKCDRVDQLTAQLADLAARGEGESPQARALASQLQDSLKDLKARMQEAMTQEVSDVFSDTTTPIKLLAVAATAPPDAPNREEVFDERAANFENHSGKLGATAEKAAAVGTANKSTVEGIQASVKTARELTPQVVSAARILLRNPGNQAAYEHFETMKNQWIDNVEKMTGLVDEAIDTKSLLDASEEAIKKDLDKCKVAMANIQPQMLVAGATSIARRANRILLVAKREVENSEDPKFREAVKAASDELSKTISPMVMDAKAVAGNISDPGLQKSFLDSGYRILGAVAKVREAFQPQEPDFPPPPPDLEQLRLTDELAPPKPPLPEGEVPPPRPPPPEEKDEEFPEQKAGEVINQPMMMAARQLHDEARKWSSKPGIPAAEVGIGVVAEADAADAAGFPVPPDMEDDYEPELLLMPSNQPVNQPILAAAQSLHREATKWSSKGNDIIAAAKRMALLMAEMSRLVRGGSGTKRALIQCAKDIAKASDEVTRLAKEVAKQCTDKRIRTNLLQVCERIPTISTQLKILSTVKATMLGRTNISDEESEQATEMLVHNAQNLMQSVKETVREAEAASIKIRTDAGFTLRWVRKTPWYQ
# Columns and labels:
# Assay in all cases: phage ELISA signal ratio (GST-PRM binding over GST background); higher = stronger binding of peptide-phage to the PRM
# [1] = biological target: T1, UEVLD 1-145 UEV (domain begin residue: …
# How it was run: (§1)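 Five rounds of selection were carried out against human peptide recognition domains fused to the C-terminus of glutathione S-transferase (GST) and expressed in 96-well plates. The M13 phage library presented randomized hexadecapeptides, cysteine-free and glycine-flanked, on the gene-8 major coat protein. For each value, the phage ELISA signal on the GST-domain fusion was divided by the signal on GST alone.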
# [2] = biological target: T2, VCL 1-259 Vinculin (domain begin …
# How it was run: as §1
# [3] = biological target: UBR5 2391-2453 PABP (domain begin residue: 2391, domain end residue: 2453), O95071
# How it was run: as §1
# [4] = biological target: VASP 1-114 WH1 (domain begin residue: 1, domain end residue: 114), P50552
# How it was run: as §1
# Sequence of VASP 1-114 WH1 (domain begin residue: 1, domain end residue: 114), P50552 (P50552 whole entry): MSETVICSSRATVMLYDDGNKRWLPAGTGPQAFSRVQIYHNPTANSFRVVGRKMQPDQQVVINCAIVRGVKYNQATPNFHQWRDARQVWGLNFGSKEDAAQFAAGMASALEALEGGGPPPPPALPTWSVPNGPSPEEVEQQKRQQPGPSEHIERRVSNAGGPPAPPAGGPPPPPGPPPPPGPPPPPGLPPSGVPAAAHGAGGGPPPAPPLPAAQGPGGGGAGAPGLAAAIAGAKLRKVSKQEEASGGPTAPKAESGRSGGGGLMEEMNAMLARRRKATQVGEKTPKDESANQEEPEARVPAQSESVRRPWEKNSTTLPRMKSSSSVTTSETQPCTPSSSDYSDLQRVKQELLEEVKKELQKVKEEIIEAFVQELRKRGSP
# Sequence of UBR5 2391-2453 PABP (domain begin residue: 2391, domain end residue: 2453), O95071 (O95071 whole entry): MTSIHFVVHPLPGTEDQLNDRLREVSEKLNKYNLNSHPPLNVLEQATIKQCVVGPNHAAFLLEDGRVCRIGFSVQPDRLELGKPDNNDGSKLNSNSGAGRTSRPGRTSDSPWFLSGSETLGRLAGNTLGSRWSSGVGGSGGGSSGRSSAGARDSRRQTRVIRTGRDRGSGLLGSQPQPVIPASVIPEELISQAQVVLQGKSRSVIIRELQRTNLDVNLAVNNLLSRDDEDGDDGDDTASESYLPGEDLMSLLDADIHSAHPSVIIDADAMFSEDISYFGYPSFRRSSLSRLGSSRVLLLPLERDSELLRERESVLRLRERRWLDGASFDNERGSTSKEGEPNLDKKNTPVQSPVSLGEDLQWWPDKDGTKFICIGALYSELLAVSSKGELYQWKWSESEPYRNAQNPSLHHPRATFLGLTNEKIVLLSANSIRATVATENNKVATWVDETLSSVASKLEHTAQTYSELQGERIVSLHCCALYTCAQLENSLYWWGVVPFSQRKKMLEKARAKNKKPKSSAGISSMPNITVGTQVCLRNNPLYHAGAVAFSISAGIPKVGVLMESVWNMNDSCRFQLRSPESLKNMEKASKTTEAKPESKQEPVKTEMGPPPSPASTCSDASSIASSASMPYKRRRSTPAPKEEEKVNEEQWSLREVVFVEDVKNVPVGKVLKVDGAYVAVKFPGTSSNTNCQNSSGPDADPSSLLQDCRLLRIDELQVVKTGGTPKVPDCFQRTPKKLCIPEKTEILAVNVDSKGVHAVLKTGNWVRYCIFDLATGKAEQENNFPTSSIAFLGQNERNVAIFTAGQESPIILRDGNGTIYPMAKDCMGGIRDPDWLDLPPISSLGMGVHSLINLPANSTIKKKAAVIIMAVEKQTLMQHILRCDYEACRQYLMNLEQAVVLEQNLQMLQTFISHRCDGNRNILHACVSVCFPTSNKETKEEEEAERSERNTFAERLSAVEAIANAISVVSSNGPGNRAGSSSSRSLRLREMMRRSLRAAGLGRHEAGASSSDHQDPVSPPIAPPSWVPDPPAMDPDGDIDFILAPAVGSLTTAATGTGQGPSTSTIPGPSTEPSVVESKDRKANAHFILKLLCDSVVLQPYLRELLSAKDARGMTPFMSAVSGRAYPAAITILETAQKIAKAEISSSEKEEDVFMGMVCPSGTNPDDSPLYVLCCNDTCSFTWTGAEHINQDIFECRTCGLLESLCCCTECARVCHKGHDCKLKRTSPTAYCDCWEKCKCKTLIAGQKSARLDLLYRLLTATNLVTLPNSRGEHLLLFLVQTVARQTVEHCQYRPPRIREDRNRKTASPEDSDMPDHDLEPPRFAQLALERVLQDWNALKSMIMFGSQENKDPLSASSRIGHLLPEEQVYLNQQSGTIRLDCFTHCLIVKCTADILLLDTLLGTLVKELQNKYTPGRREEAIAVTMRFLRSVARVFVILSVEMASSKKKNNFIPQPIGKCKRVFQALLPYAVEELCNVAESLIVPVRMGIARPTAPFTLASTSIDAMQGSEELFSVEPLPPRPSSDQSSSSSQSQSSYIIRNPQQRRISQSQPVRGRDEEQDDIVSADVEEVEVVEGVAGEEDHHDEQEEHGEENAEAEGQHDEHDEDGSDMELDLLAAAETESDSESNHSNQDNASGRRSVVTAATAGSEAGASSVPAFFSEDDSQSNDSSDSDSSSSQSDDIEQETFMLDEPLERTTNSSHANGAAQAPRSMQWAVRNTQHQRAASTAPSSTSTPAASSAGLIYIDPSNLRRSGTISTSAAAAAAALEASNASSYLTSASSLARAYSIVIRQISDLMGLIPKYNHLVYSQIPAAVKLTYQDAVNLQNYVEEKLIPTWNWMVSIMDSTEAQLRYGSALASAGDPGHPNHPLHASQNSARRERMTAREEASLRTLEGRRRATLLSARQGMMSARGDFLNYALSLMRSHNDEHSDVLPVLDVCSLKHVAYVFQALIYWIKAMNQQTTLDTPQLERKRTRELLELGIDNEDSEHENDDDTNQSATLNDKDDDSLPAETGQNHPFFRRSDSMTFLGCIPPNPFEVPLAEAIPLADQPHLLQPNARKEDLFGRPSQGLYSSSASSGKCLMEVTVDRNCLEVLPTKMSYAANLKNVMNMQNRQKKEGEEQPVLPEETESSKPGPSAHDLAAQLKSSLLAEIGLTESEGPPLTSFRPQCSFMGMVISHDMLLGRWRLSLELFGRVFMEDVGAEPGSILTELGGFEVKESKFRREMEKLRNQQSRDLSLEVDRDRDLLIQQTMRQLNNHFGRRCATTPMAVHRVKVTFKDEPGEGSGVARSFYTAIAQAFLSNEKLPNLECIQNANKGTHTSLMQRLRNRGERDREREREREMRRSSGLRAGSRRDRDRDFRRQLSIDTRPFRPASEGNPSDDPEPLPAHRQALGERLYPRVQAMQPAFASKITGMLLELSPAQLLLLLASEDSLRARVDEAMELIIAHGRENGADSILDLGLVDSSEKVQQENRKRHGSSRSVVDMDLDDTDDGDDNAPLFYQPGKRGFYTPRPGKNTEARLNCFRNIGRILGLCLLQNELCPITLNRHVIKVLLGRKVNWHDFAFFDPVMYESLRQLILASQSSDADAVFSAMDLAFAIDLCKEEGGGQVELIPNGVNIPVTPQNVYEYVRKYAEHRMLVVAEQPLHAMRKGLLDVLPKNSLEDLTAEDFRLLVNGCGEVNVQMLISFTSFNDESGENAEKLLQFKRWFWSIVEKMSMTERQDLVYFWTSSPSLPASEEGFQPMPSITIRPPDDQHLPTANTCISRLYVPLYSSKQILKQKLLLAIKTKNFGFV
binder,measurement,setting,value
HQWQGDWDHEHIMMYW,phage ELISA signal ratio,[1],24.1
WGSEDTQYWLEYVNSV,phage ELISA signal ratio,[2],24.6
LTGEIWDAEKVIHYVM,phage ELISA signal ratio,[2],11.1
WRQDLETESLMQWFLW,phage ELISA signal ratio,[1],15.2
MMPTTEDGWEMWLAEL,phage ELISA signal ratio,[2],21.4
EALNIFSPMWEPQYVV,phage ELISA signal ratio,[3],19.5
ALSMSAEPFHPMVNYV,phage ELISA signal ratio,[3],30.1
LDSFWDAENVIRSIMI,phage ELISA signal ratio,[2],12.9
DNFENWIENWLLEYNG,phage ELISA signal ratio,[2],9.78
NWDIWPDWPPTQSVMW,phage ELISA signal ratio,[4],5.89
QMNVQAQEWWPAHMTF,phage ELISA signal ratio,[3],18.6
MDVAAQPWIPIVPPEG,phage ELISA signal ratio,[3],28.6
NTVEWQDMEGHLLGIV,phage ELISA signal ratio,[2],15.3
YWDAGEVMAQIIQSAH,phage ELISA signal ratio,[2],11.9
SDDWFFDLTHSIISTD,phage ELISA signal ratio,[2],18.4
APVVHDFDAYKMLMQL,phage ELISA signal ratio,[2],17.2
DDIWPVSAVHAQPFMV,phage ELISA signal ratio,[3],21.2
YGMSIDASSFVPYEFW,phage ELISA signal ratio,[3],17.8
TAHDWIDEWLVQAMLQ,phage ELISA signal ratio,[2],20.3
NLETWAWPPWPQEFND,phage ELISA signal ratio,[4],23.3
LWDWTPETEQWFQEIV,phage ELISA signal ratio,[2],13.5
WWEQDQDWEEFVNAIE,phage ELISA signal ratio,[2],16.9
ELSIWADAFQPHWHKV,phage ELISA signal ratio,[3],21.8
FDWRETLWESSQWMIA,phage ELISA signal ratio,[1],22.7
IQDWPELPEVMMHWTL,phage ELISA signal ratio,[4],9.17
EDHWWIASMWRDQAVQ,phage ELISA signal ratio,[1],18.1
LDMFWPEPPMFNREIP,phage ELISA signal ratio,[4],24.9
FPQMWQSPDFWEDWLL,phage ELISA signal ratio,[2],12.6
